# According to PubChem BioAssay AID686978 (National Center for Advancing Translational Sciences (NCATS), 2013):
# Where “and” joins values, the source holds several entries; their conditions need not be identical. Equal entries are not always repeated. In all, about 420,000 compounds went through this assay and about 64,000 (15%) were called active. Roughly 27% stayed inconclusive and do not appear here. Only a sample is shown. A number with no mark means an inactive call. Calls follow the shape of the dose curve; as a rule, active = well fitted inhibition curve with a large enough effect; inconclusive = small, poorly fitted or top-dose-only effect; inactive = flat fitted curve, though single readings scatter.
# Assay: qHTS for Inhibitors of human tyrosyl-DNA phosphodiesterase 1 (TDP1): qHTS in cells in absence of CPT; also: nearly all actives have a fitted effect of over 55% in size
# Conditions: DT40 Tdp1-/- hTDP1 cells, no CPT, ATP luminescence, 48 h; activity change, negative = growth inhibition: at 46.2 µM (top of the series)
# How it was run: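 Compound effects on proliferation are scored in DT40 Tdp1-/-;hTDP1 cells in the absence of CPT. ATP levels (CellTiter-Glo luminescence) are recorded after a ≥48 hr, 37 °C incubation.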
# % is scaled to controls: 0 for no effect and ±100 for the full control effect; potency is read from the fitted curve at half-maximal effect.
Compound,"activity change, negative = growth inhibition [%]",Potency
COc1ccc(CNC(=O)C2CC(c3ccc(C(F)(F)F)cc3)=NO2)cc1 (stereo not drawn),,11.6 µM (active)
Cc1c(C)n(Cc2ccc(Cl)cc2)c2ccc(C(=O)NCCCN3CCOCC3)cc12,,18.4 µM (active)
Fc1ccc(-c2csc(-c3ccc(C4SCCS4)cc3)n2)cc1F,-28.9,
Cc1ccc2nnn(Cc3cccc(C(C)(C)C)c3O)c2c1,,11.6 µM (active)
CCCOc1ccc2c3c(c(=O)oc2c1OCCC)CCC3,,23.1 µM (active)
CCOC(=O)C(=O)Nc1nc(-c2ccccc2)c(CC)s1,8.26,
C/C(=N\NC(=S)NCc1ccccc1)C1CCCCC1,,6.51 µM (active)
COc1cc(OC)c2c(c1Cl)OC1(C2=O)C(O)=CC(=O)CC1C (stereo not drawn),-6.94,
O=C(O)c1c(Br)c(Br)c(Br)c(Br)c1C1c2ccc(O)cc2Oc2cc(O)ccc21,-2.04,
COc1cc(/C=N/NC(=O)c2cc(-c3ccccc3C)nc3ccccc23)cc(OC)c1O,,6.51 µM (active)
Nc1nnc(SCC(=O)NC2CCCc3ccccc32)s1 (stereo not drawn),15.3,
COc1ccc(C(=O)COC(=O)CCCC(=O)Nc2cc(C(F)(F)F)ccc2Cl)cc1,-26.7,
CC(=O)Nc1cc(C(=O)NCc2ccc(F)cc2)ccc1Sc1ccc(F)cc1,-96.8,
Cn1c(C(=O)Nc2cccc(C(F)(F)F)c2)cc2c(=O)n3ccccc3nc21,,9.2 µM (active)
O=C(CSc1ccccc1)Nc1ccc(C(=O)Nc2cccc(O)c2)cc1,-13.8,
O=C(NCCOc1ccccc1)c1ccccc1F,6.64,
Cc1cccn2c(=O)c(/C=C(\C#N)S(=O)(=O)c3ccc(Cl)cc3)c(N3CCC(C(N)=O)CC3)nc12,-20.6,
O=S(=O)(Nc1cc(Cl)ccc1N1CCOCC1)c1ccccc1Cl,-1.88,
O=C(O)c1ccccc1NC(=O)c1ccccc1-c1ccccc1C(=O)O,,inactive
CCCNC(=O)c1cc(C2CCCCN2S(=O)(=O)c2ccc(C#N)cc2)on1 (stereo not drawn),-5.54,
O=C(C1CCCN1S(=O)(=O)c1ccc(Br)cc1)N1CCOCC1 (stereo not drawn),5.59,
CC1C(c2ccccc2)=[N+]([O-])C2(CCCC2)N1O (stereo not drawn),-1.92,
Cc1nonc1NC(=O)c1oc2ccccc2c1C,15.9,

Compound,"activity change, negative = growth inhibition [%]",Potency
O=C(Nc1ccccc1)Oc1cccc2cccnc12,,1.03 µM (active)
CS(=O)(=O)N(CC(=O)NCc1ccco1)c1ccc2c(c1)OCO2,-0.836,
COc1cccc(NC(=O)c2cc(S(=O)(=O)N3CCc4ccccc43)cn2C)c1,-1.2,
CCOc1ccc(NC(=S)N2CCCCCC2)cc1,8.01,
Cc1nccn1-c1ccc(NC(=O)[C@H]2O[C@@H](n3cnc4c(N)ncnc43)[C@H](O)[C@@H]2O)cc1,1.47,
Cc1c(NC(=O)CCCOc2ccccc2)cccc1[N+](=O)[O-],-19.6,
O=C(NCCN1CCOCC1)c1c(F)c(F)c(F)c(F)c1F,16.8,
O=C(Nc1ccc(C(=O)OCc2cc(=O)n3nc(C4CC4)sc3n2)cc1)c1ccc(F)cc1,-25.5,
CC[n+]1cc(C)ccc1/C=C/c1ccc(N(C)C)cc1,,0.0259 µM (active)
CCOC(=O)Cc1csc(SCC(=O)Nc2ccc(C)cc2F)n1,,14.6 µM (active)
CCCOC(=O)CC1C(=O)NCCN1Cc1ccc(F)cc1 (stereo not drawn),-3.87,
OC(c1ccccc1)c1nccn1Cc1ccccc1 (stereo not drawn),2.98,
CSc1ccc(CNC(=O)c2ccc(NC(=O)C3=CSCCO3)cc2)cc1,3.26,
CC(C)Cn1c(=O)c2ccccc2n2c(CCC(=O)NCc3ccccn3)nnc12,13.4,
Cc1cc(C)c2c(n1)sc1c(=O)n(-c3ccccc3)c(=O)[nH]c12,-7.07,
CC1CCC2(CC1)NC(=O)N(CC(=O)NCc1ccco1)C2=O (stereo not drawn),-3.31,
Cc1ccc(C)c(Nc2nnc(-c3ccc(C)c(S(=O)(=O)N4CCCCC4)c3)c3ccccc23)c1,,9.2 µM (active)
COc1ccc(CCNCc2c(-c3ccccc3)n(C)c3ccccc23)cc1,,16.4 µM (active)
COC(=O)c1ccc(NC(=O)c2cc3c(CO)cnc(C)c3oc2=Nc2cccc(C(N)=O)c2)cc1,-22.8,
CC/C=C/C(=O)N1CC2(CC(c3cccc(NC(=O)CC)c3)=NO2)C[C@H]1C(N)=O (stereo partly drawn),-14.1,
C[C@H](NC(=O)NCCc1ccccc1)C(=O)O,3.87,
O=S(=O)(Nc1cccc(-c2ccc(N3CCOCC3)nn2)c1)c1ccc(Cl)c(Cl)c1,-20.1,
CCS(=O)(=O)N1CCC(C(=O)N2CCN(c3ccccc3)CC2)CC1,-3.39,

Compound,"activity change, negative = growth inhibition [%]",Potency
COc1cccc(/C=C2\SC(=N)N(c3ccc(F)cc3)C2=O)c1,-22.3,
CCOC(=O)C1CCN(C(=O)Cc2c(C(=O)O)[nH]c3ccccc23)CC1,2.54,
COc1cccc(C(=O)NCCS(=O)(=O)NCC2CCCO2)c1 (stereo not drawn),-6.41,
CCOc1ccccc1Nc1ccc(C(=O)O)cc1[N+](=O)[O-],8.42,
Cc1ccccc1CN1CCC(CNC(=O)c2cc3ccc4cccnc4c3[nH]2)CC1,,23.1 µM (active)
O=C(NCCc1ccc(F)cc1)c1n[nH]c2ccccc12,-12.6,
Cc1cc(C)c(NC(=O)CS(=O)CC(=O)Nc2cccnc2)c(C)c1 (stereo not drawn),0.606,
Cc1ccc(-c2csc(-c3cc(C)on3)n2)cc1,-23,
Cc1ccc(NN=Nc2nc3c([nH]2)c(=O)n(C)c(=O)n3C)cc1,-24.2,
Cc1ccc(NC(=O)OCCNC(=O)c2ccncc2)cc1,-1.06,
COC(=O)C[C@H]1C=C[C@H](NC(=O)c2ccc(F)cc2)[C@@H](CO)O1,-16.8,
Cc1ccc(S(=O)(=O)NCC(=O)NNC(=O)c2ccc(Br)cc2)cc1C,-12.9,
Cc1csc(NC(=O)CSc2nc(=O)cc(N)n2-c2ccc(F)cc2)n1,9.25,
O=C(Nc1ccc2oc(-c3ccc4ccccc4c3)nc2c1)c1cccs1,,23.1 µM (active)
Cc1cc(C(=O)N2CCCC2(C)C(=O)O)c(C)o1 (stereo not drawn),-1.92,
Cc1cc(C)cc(N(CCC#N)C(=O)CN2C(=O)NC3(CCCC3)C2=O)c1,-12.4,
O=C(O)c1ccccc1-c1ccccc1C(=O)Nc1nccs1,3.73,
CN(CCc1ccccn1)C(=O)c1ccc(OC2CCN(CCc3ccccc3)CC2)cc1,-27,
Cc1cc(C)n2nc(C(=O)N3CCN(Cc4ccc5c(c4)OCO5)CC3)nc2n1,-14.8,
Cc1ccc2oc(=O)c3cnn(CC(=O)N4CCCCCC4)c3c2c1,-15.1,
COc1ncnc2c1ncn2CCCNCCN1CCOCC1,12.5,
CC(C)OCCCNC(=S)N1CCC(C(=O)c2ccc3c(c2)OCCO3)CC1,,14.6 µM (active)
O=C(COC(=O)c1ccc(O)cc1O)NC(=O)c1ccccc1,-21.6,

Compound,"activity change, negative = growth inhibition [%]",Potency
Cn1nc([N+](=O)[O-])nc1Sc1ccc(C(C)(C)C)cc1,-21.5,
O=C(NCCOCc1ccc(Cl)cc1)c1ncn[nH]1,-12.1,
CC(C)(C)c1ccc(NC(=O)NCc2ccco2)cc1,,14.6 µM (active)
COc1ccc(NC(=O)CN(C)C(=O)c2ccc(NC3CC3)c([N+](=O)[O-])c2)cc1,-4.51,
Nc1nc(SCC(=O)Nc2ccc(Cl)c([N+](=O)[O-])c2)n[nH]1,-8.59,
CC(=O)NC(CC(=O)Nc1ccc(S(=O)(=O)N2CCOCC2)cc1)c1ccccc1 (stereo not drawn),-0.105,
CCOc1ccccc1NC(=O)Cn1nnc(C(=O)NCc2cccs2)c1N,,130 nM (active) and 51.7 nM (active)
COc1cc(C(=O)NC(=S)NCc2ccco2)cc(OC)c1OC,,20.6 µM (active)
CCN(CC)N=Nc1cccc(NC(C)=O)c1,,3.26 µM (active)
Cc1c(CCC(=O)N[C@@H](CC(C)C)C(=O)O)c(=O)oc2c(C)c3oc4c(c3cc12)CCCC4,-5.98,
CCc1ccc(CNC(=O)CCc2nc(-c3cccs3)no2)cc1,-19.3,
CCOc1ccc(NS(=O)(=O)c2ccc(Cl)c(C(=O)N(C)Cc3cccnc3)c2)cc1,-32.2,
CNCCCOc1cc2nc(N3CCCN(C)CC3)nc(NC3CCN(C)CC3)c2cc1OC,-29.4,
Nc1cc(C(F)(F)F)ccc1N1CCOCC1,-12.3,
CCOC(=O)C1CCN(S(=O)(=O)c2c(C)noc2C)CC1,21.5,
COC(=O)C[C@H]1C=C[C@@H](NS(=O)(=O)c2ccc(C)cc2)[C@@H](CO)O1,1.99,
Cc1noc(C)c1S(=O)(=O)N(C)C[C@H]1OCCCC[C@@H](C)Oc2ccc(NC(=O)CCCN(C)C)cc2C(=O)N([C@H](C)CO)C[C@@H]1C,-16.3,
CCCCNC(=O)Cn1nc(C)c(S(=O)(=O)N2CCOCC2)c1C,4.34,
COc1cc2c(cc1CNC[C@H]1O[C@@H](n3cnc(C(N)=O)n3)[C@H](O)[C@@H]1O)OCO2,-13.2,
CCN1CCN(C(=O)C2(NC(=O)Nc3cccc(F)c3)CCCCC2)CC1,-18.3,
CCOP1(=O)C=C(C(C)(C)C)OC1c1ccc(F)cc1 (stereo not drawn),-5.51,
O=C(O)c1cc(S(=O)(=O)N2CCCCCC2)c(Cl)cc1Cl,-12.2,
O=C(O)C(=Cc1ccccc1[N+](=O)[O-])c1ccccc1,-12.4,

Compound,"activity change, negative = growth inhibition [%]",Potency
COc1ccc(-c2nnc(SCC(=O)NC3CCCCC3)o2)cc1OC,-28.8,
O=C(COCc1cc(-c2ccc3c(c2)OCO3)on1)N1CCN(c2cccc(Cl)c2)CC1,-1.5,
COc1ccc([N+](=O)[O-])cc1N(CC(=O)Nc1ccccc1C(=O)N1CCOCC1)S(C)(=O)=O,-1.39,
CCOc1cc(/C=C(\C#N)C(=O)Nc2ccccc2C)ccc1OCc1cc(=O)n2nc(CC)sc2n1,-11.1,
O=S(=O)(c1ccc2nc(NCc3ccccc3Cl)ccc2c1)N1CCCCC1,,10.3 µM (active)
COc1ccc(C(=O)O)cc1S(=O)(=O)NCc1cccnc1,14,
CC(C)Cc1nnc(NC(=O)CCc2ccccc2)s1,-6.82,
Cc1cccn2c(CNCC(C)Oc3cccnc3)c(C(=O)N3CCOCC3)nc12 (stereo not drawn),30,
O=C(CNC(=O)c1cccnc1)N/N=C/c1cccnc1,-3.41,
COc1cc2c(C(=O)O)c(C)n(C)c2c2ccccc12,,inactive
CCCCCCCC1(C)NC(=O)N(CC(=O)Nc2cc(C)on2)C1=O (stereo not drawn),-2.67,
Cc1ccc(S(=O)(=O)Nc2nc(C)cc(-n3nc(C)cc3C)n2)cc1,-1.59,
Cc1cc(=O)oc(C)c1C(=O)Nc1cnc2ccccc2c1,-21.1,
CCCCCn1c(CCNC(=O)c2ccc(F)cc2)nc2ccccc21,,18.4 µM (active)
CC(C)c1ccc(NC(=S)NC2CC3C=CC2C3)cc1 (stereo not drawn),,29.1 µM (active)
O=C(NC1CCCCC1)c1cc(C2CC2)on1,15.4,
COc1cc(NS(=O)(=O)c2ccc(N/C=C(\C=O)c3nc4cc(Cl)ccc4o3)cc2)nc(OC)n1,-5.39,
O=C(CN1CCCCC1)NC(=O)Nc1ccccc1F,-17.6,
CC(C)(C)NC(=O)NCc1ccco1,-7.35,
O=C1Nc2cc(Cl)c(Cl)cc2N(O)N1c1ccccc1Cl,2.71,
CCn1c(C)c(C)c2cc(C(=O)N3CCN(c4cccc(C)c4C)CC3)ccc21,,23.1 µM (active) and 20.6 µM (active)
